# From PubChem BioAssay AID720579 (National Center for Advancing Translational Sciences (NCATS), 2013)
# About 1,900 (0.61%) of roughly 310,000 compounds were called active. Inconclusive results (about 8%) are left out. The full list was thinned out, with actives kept by preference. Values without a mark were called inactive. Calls come from the whole dose curve; tested in A549 cells.
# Experiment: qHTS for Stage-Specific Inhibitors of Vaccinia Orthopoxvirus: mCherry Reporter Primary qHTS; note: nearly all actives have a fitted effect of over 35% in size
# Conditions: Vaccinia virus mCherry reporter infection, fluorescence; series mostly up to 36.5 µM; activity change, negative = inhibition: at the top concentration
# % is set by controls: 0 for no effect and ±100 for the full control effect; potency is the fitted concentration of half-maximal effect.
Compound,"activity change, negative = inhibition",Potency,outcome
CC(C)C[C@@H](COCc1ccc(Cl)cc1)N1CCN(C(=O)c2ccc(Cl)cc2Cl)CCC1=O,1.65%,–,–
Cc1c(Cl)c([N+](=O)[O-])nn1CCCC(=O)Nc1cc(Cl)ccc1Cl,-18.7%,–,–
CCCN(CCC)S(=O)(=O)c1cc2c(cc1Br)CCN2C(=O)CC,-19.1%,–,–
COc1c(O)ccc2c1CN1CCc3cc4c(cc3C1C2)OCO4 (stereo unspecified),–,11.2 µM (active),–
CC(C)Nc1nc(NCCOc2ccccc2Cl)c2sccc2n1,-28.6%,–,–
COc1ccc(-c2ccc(C(=O)NC(C)C)c3occc23)c(C)c1,16.1%,–,–
NC(=S)N/N=C/c1coc2cc(Cl)ccc2c1=O,-7.3%,–,–
CC1(c2cccc(Br)c2)NC(=O)N(CC(=O)NCCC2=CCCCC2)C1=O (stereo unspecified),–,–,inactive
Cc1nccc(-c2ccc(-n3c(C)ccc3C)cc2)n1,-13.9%,–,–
COc1ccccc1/C=N\Nc1cc(C)nc(-n2nc(C)cc2C)n1,–,5.62 µM (active),–
CC(C)NC(=O)c1ccc(Cl)cc1Cl,–,–,inactive
CC(C)c1cc(N=O)cc(C(C)C)c1O,–,–,inactive
COc1ccccc1Cc1c(-c2ccc(Cl)cc2)nc2ccc(Cl)cn12,-16.7%,–,–
COc1ccc(NC(=O)c2cnc(NS(=O)(=O)c3ccccc3)nc2)cc1,-2.69%,–,–
O=C(NNC(=O)c1ccccc1O)c1ccccc1O,–,15.8 µM (active),–
CN(C)c1cccc(NC(=O)c2ccc(-c3ccc(F)c(F)c3)c3ccoc23)c1,–,–,inactive
COc1cc(CNc2ncnc3c2ncn3[C@H]2CN(Cc3cccs3)C[C@@H](CO)O2)cc(OC)c1OC,–,–,inactive
COc1ccc(C(C)(C)C)cc1NC(=O)CN(C)C1=NS(=O)(=O)c2ccccc21,–,–,inactive
CN(C(=O)c1cccc(NC(=O)Cc2cccc(NC(=O)C3CCCN(C(=O)C4CC4)C3)c2)c1)C1CCC1 (stereo unspecified),-2.68%,–,–
CC1(C(=O)Nc2cccc3c2CCCC3)CCN1C(=O)CCc1ccc(Cl)cc1Cl (stereo unspecified),–,–,inactive
Cc1c(Cl)c([N+](=O)[O-])nn1Cc1ccc(C(=O)N/N=C\c2cc(Cl)ccc2O)o1,–,6.31 µM (active),–
O=C(NC1=CC(=O)c2ccccc2C1=O)c1ccccc1,–,7.94 µM (active),–

Compound,"activity change, negative = inhibition",Potency,outcome
CCOCCC(=O)Nc1ccc2c(c1)c(=O)n(C)n2-c1ccc2ccccc2c1,-4.6%,–,–
COc1ccc(CN(Cc2ccccc2)C(=O)c2ccc(O)cc2)cc1COc1ccc(NC(C)=O)cc1,–,–,inactive
CC(C)C[C@@H]1Cc2[nH][nH]c(=O)c2[C@H](CCc2ccccc2)O1,-12.1%,–,–
CCc1cc2c(N3CCN(c4nnc(CC)s4)CC3)ncnc2s1,–,12.6 µM (active),–
CN(C)c1ccc(/C=N\Nc2ccc([N+](=O)[O-])cc2[N+](=O)[O-])cc1Cl,-14.1%,–,–
OCC(O)C(O)C(O)C(O)C=Nc1ccc(/C=C/c2ccnc3ccccc23)cc1 (stereo unspecified),12.1%,–,–
COC(=O)c1ccc(NC(=O)CSc2nnc(CNc3ccc(OC)cc3)n2C)cc1,-12.7% [at 1.46 µM],–,–
Cc1ccccc1NC(=O)Cc1nc(COC(=O)C(C)(C)Oc2ccc(Cl)cc2)cs1,-3.94%,–,–
COc1ccc2c(Cl)c(-c3nnco3)sc2c1,–,–,inactive
NC(=S)NN=Cc1ccc(OC(=O)COc2cc(Cl)c(Cl)cc2Cl)cn1,–,11.2 µM (active),–
C/C(=N\NC(=O)Cc1ccc(Cl)cc1)c1ccccn1,–,5.01 µM (active),–
COc1ccc(NC(=O)c2sc(=O)n(Cc3ccc(S(=O)(=O)N(C)C)cc3)c2C)cc1,–,–,inactive
CC(C)(C)C1CCC(=O)N2CCC[C@]2(c2ccccc2)C1 (stereo partly specified),32.4%,–,–
CC1(C(=O)Nc2ccc3c(c2)OCCO3)CCN1C(=O)Cc1cc(F)ccc1F (stereo unspecified),–,–,inactive
O=C(CSC1=Nc2ccccc2C2=NC(c3ccccc3)C(=O)N12)NCC1CCCO1 (stereo unspecified),-12.9%,–,–
CCC(c1nnnn1-c1ccc2c(c1)OCCO2)N1CCN(c2ccc(C(F)(F)F)cn2)CC1 (stereo unspecified),-14.7%,–,–
CC(=O)/C(=N\Nc1ccc(Cl)cc1Cl)Sc1cccc2cccnc12,–,3.55 µM (active),–
CC1Cc2ccccc2N1S(=O)(=O)c1ccc(Cl)nc1 (stereo unspecified),–,15.8 µM (active),–
CCOC(=O)N1CCN(C(=O)C[C@@H]2C[C@@]3(C(=O)OC)CC(C)(C)CC=C3N(Cc3ccco3)C2=O)CC1,-26.4%,–,–
CC(NC(=O)c1ccccc1)C(=O)Nc1ccccc1 (stereo unspecified),-16.4%,–,–
N=C1c2ccccc2-c2ccccc21,-6.02%,–,–
CCCCCCCNc1ccc(/C=C/c2ccnc3ccccc23)cc1,33.6%,–,–

Compound,"activity change, negative = inhibition",Potency,outcome
CCC(CC)C(C(=O)NC1CCCC1)N1CCN(c2cc(C)nc3ccccc23)CC1 (stereo unspecified),19.7%,–,–
CCOC(=O)c1ccn(S(=O)(=O)c2ccc(C)cc2)c1-c1ccccc1,6.9%,–,–
CN(C)C(=O)c1cccc(-c2cnc3c(NC=O)cc(-c4ccc(C(=O)N5CCOCC5)cc4)cn23)c1,–,–,inactive
CC(C)OC(=O)c1ccc(NCc2cc(O)ccc2O)cc1Cl,–,4.47 µM (active),–
CC(=O)Nc1ccc(C=CC(=O)c2ccc([N+](=O)[O-])cc2)cc1,-0.232%,–,–
SCc1nc2ccc(Cl)cc2[nH]1,-20.9%,–,–
COc1cc(C=C(OC(C)=O)c2ccc3c(c2)OCO3)cc(OC)c1OC,12.3%,–,–
CCC(c1nc2ccccc2[nH]1)n1c(=O)c(-c2cccs2)nc2ccccc21 (stereo unspecified),-2.3%,–,–
Nc1nonc1-n1nnc(C(=O)N/N=C/c2cc(Br)ccc2O)c1CSC1=NCCS1,–,7.08 µM (active),–
CCC(C(=O)NC(C)(C)C)n1c(-c2ccccc2)nc2ccccc21 (stereo unspecified),-9.32%,–,–
O=c1[nH]c(NCCO)nnc1Cc1ccc(Cl)cc1,-6.45%,–,–
COc1ccc(S(=O)(=O)NCCc2c[nH]c3ccccc23)cc1OC,–,–,inactive
Cc1ccnc(NC(=O)C2CCN(S(=O)(=O)c3c(C)c(C)cc(C)c3C)CC2)c1,–,11.2 µM (active),–
Cc1ccccc1S(=O)(=O)NC(=O)C1(C)CCN1C(=O)C1(c2ccccc2)CCCC1 (stereo unspecified),–,–,inactive
CCCc1ccc(C(O)c2ncc(-c3cccc(OC)c3)[nH]2)cc1 (stereo unspecified),3.12%,–,–
CCCCCCOc1ccc(OC(=O)c2cccnc2)cc1,–,10 µM (active),–
CN(C)C(CNC(=O)c1cccc(S(=O)(=O)N2CCc3ccccc3C2)c1)c1ccccc1 (stereo unspecified),-25.9%,–,–
Cc1cccc(C(=O)C(O)(c2ccccc2)C2CCCCC2=O)c1 (stereo unspecified),-0.222%,–,–
CCc1nc2c(OCc3ccc(C(F)(F)F)cc3)cccn2c1N(C)C(=O)CC(C)C,-0.664%,–,–
CC(=O)c1cccc(-c2cnc3c(NC=O)cc(-c4ccc(N(C)C)cc4)cn23)c1,-17.7%,–,–
CC1=C(C(=O)N(C(C)C)C(C)C)CC(CC(=O)NCC2CCCCC2)C(=O)N1Cc1ccccc1 (stereo unspecified),8.68%,–,–
O=C(C(=O)N1CCC(c2ccccc2)CC1)c1ccccc1,–,–,inactive

Compound,"activity change, negative = inhibition",Potency,outcome
Cc1ccc2nc(-c3ccccc3)c(CC3CCCCC3)n2c1,–,–,inactive
CCCCn1nnnc1C(c1cccc(OC)c1OC)N1CCN(C/C=C/c2ccccc2)CC1 (stereo unspecified),33.4%,–,–
COC(=O)Cc1ccc(OC2(C)CCN(Cc3ccc4c(c3)OCCO4)C2)cc1 (stereo unspecified),-9.78%,–,–
COc1ccc(-c2cc(C(=O)Nc3ccccc3O)c3ccccc3n2)cc1,-20.4%,–,–
Cc1ccccc1S(=O)(=O)N1[C@@H](c2cccc(Cl)c2)C(C(=O)OC(C)(C)C)=CC[C@H]1c1ccc(Cl)cc1,0.209%,–,–
Cc1cc(-c2ccc(C)c(S(=O)(=O)N3c4ccccc4CC3C)c2)on1 (stereo unspecified),-11%,–,–
OCCN1CCN(c2ncnc3c2ncn3[C@H]2CN(Cc3ccco3)C[C@@H](CO)O2)CC1,14.1%,–,–
CC1=C(C(=O)Nc2ccccc2)S(=O)(=O)CCO1,–,0.891 µM (active),–
CC(=O)Nc1ccc(C=Cc2ccc([N+](=O)[O-])cc2)cc1,-1.71%,–,–
Cc1ccc(C(O)c2ncc(-c3ccccc3F)[nH]2)cc1F (stereo unspecified),5.43%,–,–
Cc1ccccc1-c1ccc(Nc2ccc(C(=O)N3CCOCC3)cc2)nn1,-14.9%,–,–
CN1CCc2cc3c(cc2[C@H]1[C@@H]1OC(=O)c2c1ccc1c2OCO1)OCO3,-6.18%,–,–
C/C=C/C(=O)OCc1csc(CC(=O)Nc2ccccc2C)n1,–,5.01 µM (active),–
O=C(/C=C/c1ccc(Cl)c([N+](=O)[O-])c1)c1ccc(O)cc1,–,–,inactive
Oc1ccccc1-c1cc(-c2ccc(Cl)cc2)n[nH]1,–,8.91 µM (active),–
Cc1ccc(SCc2c(C(=O)N/N=C/c3cccnc3)nnn2-c2nonc2N)cc1,-10.8% [at 7.34 µM],–,–
O=C(Nc1ccc(Cl)cn1)c1ccccc1-c1ccccc1,-7.03%,–,–
CCCCSc1nc2ccccc2[nH]1,-6.23%,–,–
Cc1nn(-c2ccccc2)c(C)c1NC(=O)COc1ccc(Cl)cc1Cl,-12.6%,–,–
CCN(C(=O)Nc1cccc2ccccc12)c1ccccc1,-9.5%,–,–
